Data reported in PubChem BioAssay.
Activity calls are given as the source filed them. Unless noted, the rule behind the calls is not given here.

How the values were obtained:
[1] = test system: Wnt5a (protein binding on small-molecule microarray); experiment: small molecules binding Wnt5a protein – biophysical, small-molecule microarray, 635/667 nm fluorescence, primary screen (AID 1142); conditions: 635 nm fluorescence, higher = more signal;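 note: fluorescence read at 667 nm with signal to noise per printed feature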
[2] = ATP-based viability of Huh7 replicon cells – cell-based, CellTiter-Glo luminescence, basal, 48 h, cytotoxicity control for HCV replication inhibitor project, primary screen (AID 1143); conditions: higher = more signal, called active from +8 up or from −8 down;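 note: Huh7 hepatoma cells carrying a hepatitis C replication reporter with no stimulus; test concentration not given here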
[3] = Pseudomonas biofilm growth suppression – PAO1 strain, BacTiter-Glo luminescence, LB-PBS, primary screen (AID 1144); conditions: P. aeruginosa PAO1 biofilm, 12 h, higher = more signal
[4] = basal CRE-LacZ reporter activity in PC12 – cell-based, unstimulated, primary screen (AID 1145); conditions: no forskolin, luminescence, 4.5 h, higher = more signal, called active from +8 up or from −8 down
[5] = forskolin-driven CRE-LacZ activity in PC12 – cell-based, CRE-LacZ reporter, forskolin-stimulated, primary screen (AID 1146); conditions: luminescence, 4.5 h, higher = more signal, called active from +8 up or from −8 down;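 note: PC12 cells with 6xCRE LacZ reporter stimulated by forskolin 10 µM; beta-galactosidase reporter signal reflecting CREB driven transcription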
[6] = target: Streptavidin (Streptomyces avidinii) (UniProt P22629); experiment: compounds binding control protein streptavidin – biophysical, small-molecule microarray, 635/667 nm fluorescence, artefact control for SMM compound annotation, primary screen (AID 1147); conditions: higher = more signal;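 note: signal reflects streptavidin binding to arrayed compounds as a control protein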
[7] = probe aInhba binding on compound microarray – biochemical, small-molecule microarray, 635/667 nm fluorescence, primary screen (AID 1148); conditions: higher = more signal;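 note: score merges 667nm spot fluorescence with signal-to-noise for antibody binding to printed compounds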
Torsin-1A (Homo sapiens) [8] = target: Torsin-1A (Homo sapiens) (UniProt O14656); experiment: TOR1A wild-type binding on microarray – cell lysate, small-molecule microarray, lysate, 635/667 nm, primary screen (AID 1149); conditions: COS7 hTOR1A-WT lysate, 635 nm fluorescence, higher = more signal
Torsin-1A (Homo sapiens) [9] = target: Torsin-1A (Homo sapiens) (UniProt O14656); experiment: torsin A mutant lysate binding on microarrays – cell lysate, small-molecule microarray, COS7 lysate, 635/667 nm fluorescence, primary screen (AID 1150); conditions: COS7 hTOR1A mutant lysate, 635 nm fluorescence, higher = more signal;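 note: score pools 667 nm emission and signal to noise measuring lysate protein binding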
[10] = test system: Sonic hedgehog protein (Shh); experiment: Sonic hedgehog microarray binding compounds – biochemical, small-molecule microarray, 635/667 nm fluorescence, primary screen (AID 1151); conditions: 635 nm fluorescence, higher = more signal;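 note: Shh protein binding to compounds spotted on small-molecule microarray slides; score combines spot fluorescence intensity with signal-to-noise across triplicate slides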
[11] = optical density shifts of acrAB sulA E. coli – strain DRC41, OD650, 48 h, E. coli filamentation inducer project, primary screen (AID 1152); conditions: higher = more signal, called active from +8 up or from −8 down;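 note: E. coli MC1000 strain DRC41 lacking acrAB efflux pump and sulA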
[12] = probe aLefty1 binding on compound microarray – biochemical, small-molecule microarray, 635/667 nm fluorescence, primary screen (AID 1153); conditions: higher = more signal;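 note: score merges spot fluorescence with signal-to-noise ratio from the scanned slide images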
[13] = plasmodial surface anion channel blockers, osmotic lysis – cell-based, P. falciparum Indochina, OD700, 1 h, primary screen (AID 1154); conditions: P. falciparum Indochina infected RBC osmotic lysis, higher = more signal, called active from +8 up or from −8 down
[14] = plasmodial surface anion channel blockers, osmotic lysis – cell-based, P. falciparum Indochina, OD700, 2 h, primary screen (AID 1155);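 note: lysis reports solute entry through the parasite surface anion channel PSAC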; conditions: P. falciparum Indochina infected erythrocytes, higher = more signal, called active from +8 up or from −8 down
[15] = changes in parasitized red cell lysis, either direction – P. falciparum Indochina, OD700, 3 h, PSAC antagonist project, primary screen (AID 1156); conditions: P. falciparum-infected erythrocytes, osmotic lysis, higher = more signal, called active from +8 up or from −8 down
[16] = plasmodial surface anion channel blockers, osmotic lysis – cell-based, P. falciparum Indochina, OD700, 18 h, primary screen (AID 1157); conditions: P. falciparum Indochina infected erythrocytes, osmotic lysis OD700, 18 h; higher = more signal, called active from +8 up or from −8 down
[17] = S6 kinase pathway phospho-S6 level changes – cell-based, A549, cytoblot, luminescence, serum-stimulated, primary screen (AID 1158); conditions: 5 h, higher = more signal;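 note: serum-stimulated A549 lung adenocarcinoma cells; signal is phosphorylated S6 detected by cytoblot immunostaining with HRP secondary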
[18] = target: NADPH oxidase 2 (Homo sapiens) (UniProt P04839); experiment: compounds shifting NOX2 Amplex Red fluorescence – cell-based, HEK293-NOX2, PMA-stimulated, NOX inhibitor project, primary screen (AID 1159); conditions: 45 min, higher = more signal, called active from +8 up or from −8 down; note: test concentration not given here
[19] = target: NADPH oxidase 4 (Homo sapiens) (UniProt Q9NPH5); experiment: compounds shifting NOX4 Amplex Red fluorescence – cell-based, HEK293-NOX4, tetracycline-induced, NOX inhibitor project, primary screen (AID 1160); conditions: HEK293-NOX4, Amplex Red H2O2 fluorescence, 45 min; higher = more signal, called active from +8 up or from −8 down
[20] = target: NADPH oxidase 5 (Homo sapiens) (UniProt Q96PH1); experiment: compounds shifting NOX5 Amplex Red fluorescence – cell-based, HEK293-NOX5, NOX inhibitor project, primary screen (AID 1161); conditions: HEK293-NOX5, ionomycin, 45 min, higher = more signal
NADPH oxidase 5 (Homo sapiens), sequence (Q96PH1 whole entry, looked up): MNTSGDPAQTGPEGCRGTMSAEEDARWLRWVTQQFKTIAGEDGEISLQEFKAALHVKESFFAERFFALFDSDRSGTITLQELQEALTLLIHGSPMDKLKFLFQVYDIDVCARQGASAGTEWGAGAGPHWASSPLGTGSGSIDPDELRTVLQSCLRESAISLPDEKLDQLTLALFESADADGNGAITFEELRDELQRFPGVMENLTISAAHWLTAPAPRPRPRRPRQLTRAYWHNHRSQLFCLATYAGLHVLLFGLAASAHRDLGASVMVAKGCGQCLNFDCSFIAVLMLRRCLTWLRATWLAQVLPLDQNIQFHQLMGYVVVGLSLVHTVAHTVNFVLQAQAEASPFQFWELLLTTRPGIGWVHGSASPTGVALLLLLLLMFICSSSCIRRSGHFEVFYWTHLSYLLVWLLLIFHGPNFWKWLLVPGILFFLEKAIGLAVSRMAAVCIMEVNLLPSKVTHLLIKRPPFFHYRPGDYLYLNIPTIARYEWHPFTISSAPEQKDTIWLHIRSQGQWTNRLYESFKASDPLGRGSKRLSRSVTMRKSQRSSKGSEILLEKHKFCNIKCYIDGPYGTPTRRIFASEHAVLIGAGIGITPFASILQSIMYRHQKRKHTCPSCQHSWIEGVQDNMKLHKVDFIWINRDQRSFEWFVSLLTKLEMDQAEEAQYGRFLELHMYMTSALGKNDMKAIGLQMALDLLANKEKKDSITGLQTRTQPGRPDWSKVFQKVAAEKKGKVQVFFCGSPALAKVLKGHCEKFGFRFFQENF

NADPH oxidase 2 (Homo sapiens), sequence (P04839 whole entry, looked up): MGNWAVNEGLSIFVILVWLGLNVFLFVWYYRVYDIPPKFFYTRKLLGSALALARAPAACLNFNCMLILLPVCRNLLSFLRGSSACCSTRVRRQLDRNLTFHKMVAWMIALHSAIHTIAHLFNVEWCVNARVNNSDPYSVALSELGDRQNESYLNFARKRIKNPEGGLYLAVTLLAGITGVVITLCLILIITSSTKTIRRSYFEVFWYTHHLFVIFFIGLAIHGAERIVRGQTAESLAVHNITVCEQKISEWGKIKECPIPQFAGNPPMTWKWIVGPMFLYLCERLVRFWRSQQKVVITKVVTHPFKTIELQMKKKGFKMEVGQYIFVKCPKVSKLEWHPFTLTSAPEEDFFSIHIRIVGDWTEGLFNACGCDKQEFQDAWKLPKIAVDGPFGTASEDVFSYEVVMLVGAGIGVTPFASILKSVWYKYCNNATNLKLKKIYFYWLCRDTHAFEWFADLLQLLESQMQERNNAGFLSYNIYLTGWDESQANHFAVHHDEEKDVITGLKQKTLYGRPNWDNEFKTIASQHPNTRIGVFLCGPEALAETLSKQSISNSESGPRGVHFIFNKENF
Torsin-1A (Homo sapiens), sequence (O14656 whole entry, looked up): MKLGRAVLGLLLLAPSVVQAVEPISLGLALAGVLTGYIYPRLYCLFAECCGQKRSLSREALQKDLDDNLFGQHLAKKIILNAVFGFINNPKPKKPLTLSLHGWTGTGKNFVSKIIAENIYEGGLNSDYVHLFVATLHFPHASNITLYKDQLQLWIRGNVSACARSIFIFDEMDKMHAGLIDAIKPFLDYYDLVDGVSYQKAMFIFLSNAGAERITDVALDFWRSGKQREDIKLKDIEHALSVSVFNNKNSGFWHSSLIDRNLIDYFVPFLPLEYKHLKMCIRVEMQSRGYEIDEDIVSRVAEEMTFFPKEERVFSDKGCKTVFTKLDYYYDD
NADPH oxidase 4 (Homo sapiens), sequence (Q9NPH5 whole entry, looked up): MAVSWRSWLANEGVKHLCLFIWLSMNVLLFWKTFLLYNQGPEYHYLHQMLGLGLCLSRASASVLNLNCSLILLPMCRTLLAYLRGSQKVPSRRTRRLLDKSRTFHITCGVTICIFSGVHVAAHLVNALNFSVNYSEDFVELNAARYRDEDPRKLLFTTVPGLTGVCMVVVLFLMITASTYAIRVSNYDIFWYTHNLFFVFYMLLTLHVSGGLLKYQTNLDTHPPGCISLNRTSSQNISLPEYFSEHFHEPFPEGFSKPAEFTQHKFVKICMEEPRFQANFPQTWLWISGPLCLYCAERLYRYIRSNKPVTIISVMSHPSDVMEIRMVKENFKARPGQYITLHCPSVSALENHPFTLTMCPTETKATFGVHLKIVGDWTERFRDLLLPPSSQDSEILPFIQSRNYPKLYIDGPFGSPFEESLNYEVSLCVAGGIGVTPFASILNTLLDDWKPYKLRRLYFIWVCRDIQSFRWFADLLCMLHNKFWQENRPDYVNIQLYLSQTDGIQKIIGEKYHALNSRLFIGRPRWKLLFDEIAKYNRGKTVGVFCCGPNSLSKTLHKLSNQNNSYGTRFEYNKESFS
Streptavidin (Streptomyces avidinii), sequence (P22629 whole entry, looked up): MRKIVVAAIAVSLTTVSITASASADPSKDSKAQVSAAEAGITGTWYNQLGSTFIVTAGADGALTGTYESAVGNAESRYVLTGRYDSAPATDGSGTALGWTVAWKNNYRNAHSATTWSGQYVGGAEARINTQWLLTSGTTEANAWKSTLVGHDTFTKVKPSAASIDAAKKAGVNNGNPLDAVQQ

Compound	composite z-score [1]	z-score [2]	z-score [3]	z-score [4]	z-score [5]	composite z-score [6]	composite z-score [7]	composite z-score (Torsin-1A (Homo sapiens) [8])	composite z-score (Torsin-1A (Homo sapiens) [9])	composite z-score [10]	z-score [11]	composite z-score [12]	z-score [13]	z-score [14]	z-score [15]	z-score [16]	z-score [17]	z-score [18]	z-score [19]	z-score [20]
CCOC(=O)[C@H](CC(C)C)NC(=O)CCC1CC(OC(=O)NCc2ccc3c(c2)OCO3)CC2(CCCC(COC(=O)NCCOC)O2)O1 (stereo not given in full)	-0.0334	-0.413 (inactive)	0.211 (inactive)	0.56 (inactive)	0.59 (inactive)	0.0301	-0.0006	-0.0402	0.354	1.46	-2.3 (inactive)	0.292	1.3 (inactive)	0.529 (inactive)	-0.535 (inactive)	0.0508 (inactive)	-0.421	-0.288 (inactive)	-0.0492 (inactive)	0.144
O=C1[C@H]2CCn3c(=O)n(-c4ccccc4)c(=O)n3[C@H]2[C@H](O)[C@@H]2O[C@H]12	0.0253	0.332 (inactive)	0.102 (inactive)	-0.0164 (inactive)	0.0871 (inactive)	0.556	-0.272	0.0097	0.109	0.24	-0.323 (inactive)	-0.391	-0.132 (inactive)	0.105 (inactive)	0.337 (inactive)	0.304 (inactive)	-0.236	-1.3 (inactive)	-0.584 (inactive)	0.423
CC(C)=NO[C@H](C)c1cn([C@@H]2COC[C@H]2O)nn1	0.185	0.495 (inactive)	-1.16 (inactive)	0.099 (inactive)	-0.0851 (inactive)	-0.085	-0.0963	0.455	0.461	0.477	0.36 (inactive)	-0.0518	0.813 (inactive)	0.935 (inactive)	0.627 (inactive)	0.489 (inactive)	0.381	0.0279 (inactive)	0.549 (inactive)	0.595
O=C1[C@H]2[C@H]3[C@H](O)[C@H](O)CC(=NO[C@@H]4O[C@H](CO)[C@@H](O)[C@H](O)[C@H]4O)[C@H]3CC[C@H]2C(=O)N1c1ccc(F)cc1F	0.0816	-1.9 (inactive)	1.42 (inactive)	-0.837 (inactive)	-0.0522 (inactive)	-0.695	-0.0774	0.835	0.189	-0.704	-0.205 (inactive)	0.0865	2.95 (inactive)	0.454 (inactive)	0.887 (inactive)	0.159 (inactive)	-0.56	-0.307 (inactive)	0.73 (inactive)	0.667
CC(C)(C)N1C(=O)[C@H]2[C@H]3[C@H](O)[C@H](O)CC(=NNC(=O)OCc4ccccc4)[C@@H]3CC[C@H]2C1=O	-0.0841	0.633 (inactive)	-0.0893 (inactive)	-0.0258 (inactive)	0.314 (inactive)	0.171	-0.13	0.472	0.322	0.226	0.323 (inactive)	-0.153	0.0391 (inactive)	0.193 (inactive)	-0.279 (inactive)	-0.385 (inactive)	-0.731	0.788 (inactive)	0.739 (inactive)	0.0356
O=C1C=C[C@@H](O)[C@@H]2[C@@H]3C(=O)N(c4cccc(Oc5ccccc5)c4)C(=O)[C@@H]3CC[C@@H]12	-0.136	-3.63 (inactive)	-0.743 (inactive)	1.43 (inactive)	-0.358 (inactive)	0.061	-0.128	0.96	-0.118	0.64	-1.65 (inactive)	-0.103	0.641 (inactive)	-0.158 (inactive)	-0.441 (inactive)	-1.07 (inactive)	0.249	0.472 (inactive)	-0.433 (inactive)	0.283
CCOC(=O)CCN1C(=O)[C@H]2[C@H]3[C@H](O)[C@H](O)CC(=NNC(=O)OCC)[C@H]3CC[C@H]2C1=O	-0.034	-1.63 (inactive)	1.25 (inactive)	-0.202 (inactive)	0.531 (inactive)	-0.58	-0.24	0.0668	0.204	1.1	-0.793 (inactive)	-0.0611	3.88 (inactive)	0.635 (inactive)	1 (inactive)	1.07 (inactive)	-0.242	0.415 (inactive)	-0.702 (inactive)	-4.72
COC(=O)[C@H](CCSC)NC(=O)CC=C[C@@H](C)CO	0.848	-0.62 (inactive)	-0.449 (inactive)	0.75 (inactive)	0.118 (inactive)	-1.27	-0.128	3.29	3.16	2.18	0.193 (inactive)	-0.101	0.291 (inactive)	0.317 (inactive)	-0.0396 (inactive)	-0.167 (inactive)	0.81	1.58 (inactive)	-1.2 (inactive)	0.613
